Measurements as given in the supplement of paper PMC10849652.
The full data set covers some 7,900 targets. This sample favours those with a hit. About 0.6% of all pairs of compound and target were hits.

Assays:
Experiment in all cases: log2 fold change, soluble protein after heating vs DMSO (PISA); higher = thermal stabilisation; K562 cells, 10 uM, 30 min; active = over 0.2 and 3.5 SD of the protein, either way, in both replicates (recomputed)
[1] = compound: C#Cc1cccc(Nc2ncnc3cc(OCCOC)c(OCCOC)cc23)c1 [erlotinib]
Procedure, shortened: (§1)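 K562 cells at 2×10^6 cells/mL were treated for 30 min with 10 μM compound, and aliquots were heated for 3 min over 48°C-58°C before pooling. Extraction used PBS with 0.5% NP-40 at 4°C, and soluble protein was the supernatant after 21,000xg for 90 min, measured by TMTpro 16plex LC-MS/MS with channel sums equalised. Thermal stability values, relative to control samples and from duplicates, are log2 fold changes.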

[2] = compound: C/C(=N\NC(=O)C1=CC(=CC=C1)S(=O)(=O)N2CCOCC2)/C3=C(C=CC(=C3)Cl)O
Procedure, shortened: as §1

[3] = compound: C1=CC(=C(C=C1Cl)C2=NC3=NC=CN=C3C(=N2)NC4=CC=NC=C4)F
Procedure, shortened: as §1

[4] = compound: C1=CC(=CC=C1C2=NC3=C(N2)C=C(C=C3)C(=O)N)OC4=CC=C(C=C4)Cl
Procedure, shortened: as §1

[5] = compound: C1=CC2=C(C=CC(=C2)/C=C\3/C(=O)NC(=NCC4=CC=CS4)S3)N=C1
Procedure, shortened: as §1

[6] = compound: C1=CC2=NC=CN=C2C=C1/C=C/3\C(=O)NC(=O)S3
Procedure, shortened: as §1

[7] = compound: C1=CC=C(C=C1)C2=NC(=C(N2)C3=CC=NC=C3)C4=CC(=C(C=C4)Cl)O
Procedure, shortened: as §1

[8] = compound: C1=CC=C2C(=C1)C3=NNC4=CC=CC(=C43)C2=O
Procedure, shortened: as §1

[9] = compound: C1CCN(C1)C(=O)NC2=CC=CC(=C2)NC3=NC=C(C(=N3)NCCC4=CN=CN4)Br
Procedure, shortened: as §1

[10] = compound: C1CN(CCC1(CC2=CC=C(C=C2)Cl)N)C3=NC=NC4=C3C=CN4
Procedure, shortened: as §1

Measured: log2 fold change

C4orf33 (UniProt Q8N1A6)
Sequence of UniProt Q8N1A6 (Q8N1A6 whole entry, looked up): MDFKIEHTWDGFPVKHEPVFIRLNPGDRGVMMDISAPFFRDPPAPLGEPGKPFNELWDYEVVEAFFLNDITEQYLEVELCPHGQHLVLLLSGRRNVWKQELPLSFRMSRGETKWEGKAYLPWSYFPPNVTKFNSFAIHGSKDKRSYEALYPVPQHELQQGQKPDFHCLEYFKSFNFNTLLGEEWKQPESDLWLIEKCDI
active: [6] -0.287
inactive: [1] -0.026 | [2] 0.023 | [3] 0.052 | [4] 0.138 | [5] 0.072 | [7] -0.092 | [8] 0.016 | [9] 0.017 | [10] 0.06

CRKL (UniProt P46109)
Sequence of UniProt P46109 (P46109 whole entry, looked up): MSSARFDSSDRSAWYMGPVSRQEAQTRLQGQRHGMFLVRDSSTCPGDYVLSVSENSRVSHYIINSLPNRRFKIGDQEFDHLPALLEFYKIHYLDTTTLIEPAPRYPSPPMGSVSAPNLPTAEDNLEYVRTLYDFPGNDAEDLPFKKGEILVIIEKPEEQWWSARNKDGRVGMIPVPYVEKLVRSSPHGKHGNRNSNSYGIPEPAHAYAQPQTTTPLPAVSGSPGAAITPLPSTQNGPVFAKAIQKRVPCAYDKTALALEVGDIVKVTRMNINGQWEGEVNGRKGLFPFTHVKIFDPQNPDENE
inactive: [1] -0.012 | [2] -0.002 | [3] 0.014 | [4] -0.02 | [5] 0.047 | [6] 0.006 | [7] -0.069 | [8] -0.017 | [9] 0.017 | [10] 0.026

CCNC (UniProt P24863)
Sequence of UniProt P24863 (P24863 whole entry, looked up): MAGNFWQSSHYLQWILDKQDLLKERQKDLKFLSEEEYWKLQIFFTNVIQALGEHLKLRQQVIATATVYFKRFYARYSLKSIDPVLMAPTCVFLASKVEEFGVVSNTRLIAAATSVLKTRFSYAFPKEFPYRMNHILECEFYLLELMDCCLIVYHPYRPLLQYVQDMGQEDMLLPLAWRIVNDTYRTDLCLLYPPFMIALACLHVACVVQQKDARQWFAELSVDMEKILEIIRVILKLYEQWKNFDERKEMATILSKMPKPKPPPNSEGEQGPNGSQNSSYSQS
inactive: [1] -0.056 | [2] -0.077 | [3] -0.122 | [4] -0.026 | [5] 0.096 | [6] 0.256 | [7] -0.001 | [8] 0.209

CERS2 (UniProt Q96G23)
Sequence of UniProt Q96G23 (Q96G23 whole entry, looked up): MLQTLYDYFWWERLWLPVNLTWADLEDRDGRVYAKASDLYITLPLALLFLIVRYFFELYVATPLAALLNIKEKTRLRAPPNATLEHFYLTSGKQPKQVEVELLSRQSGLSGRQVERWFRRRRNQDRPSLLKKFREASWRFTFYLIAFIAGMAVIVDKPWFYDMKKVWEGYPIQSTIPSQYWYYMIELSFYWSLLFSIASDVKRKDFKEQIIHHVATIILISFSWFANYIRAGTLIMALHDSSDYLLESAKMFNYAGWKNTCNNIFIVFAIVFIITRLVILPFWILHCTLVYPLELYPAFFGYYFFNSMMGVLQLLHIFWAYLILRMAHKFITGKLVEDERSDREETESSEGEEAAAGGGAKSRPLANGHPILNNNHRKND
inactive: [1] 0.032 | [2] 0.001 | [3] 0.013 | [4] 0.007 | [5] 0.004 | [6] 0.033 | [7] 0.01 | [8] -0.025 | [9] 0.074 | [10] 0.087

CHD3 isoform 3 (UniProt Q12873)
inactive: [1] -0.052 | [2] 0.148 | [3] 0.005 | [4] -0.062 | [5] 0 | [6] 0.034 | [7] 0.388 | [8] -0.123 | [9] -0.125 | [10] -0.093

CEMIP2 (UniProt Q9UHN6)
inactive: [1] 0.076 | [2] 0.018 | [3] -0.042 | [4] 0.001 | [5] 0.087 | [6] 0.029 | [7] -0.071 | [8] -0.066 | [9] 0.084 | [10] 0.041

CLCN3 (UniProt P51790)
inactive: [1] -0.024 | [2] 0.079 | [3] -0.053 | [4] -0.045 | [5] 0.023 | [6] 0.07 | [7] -0.01 | [8] -0.03 | [9] -0.032 | [10] 0.055

CDC37L1 (UniProt Q7L3B6)
Sequence of UniProt Q7L3B6 (Q7L3B6 whole entry, looked up): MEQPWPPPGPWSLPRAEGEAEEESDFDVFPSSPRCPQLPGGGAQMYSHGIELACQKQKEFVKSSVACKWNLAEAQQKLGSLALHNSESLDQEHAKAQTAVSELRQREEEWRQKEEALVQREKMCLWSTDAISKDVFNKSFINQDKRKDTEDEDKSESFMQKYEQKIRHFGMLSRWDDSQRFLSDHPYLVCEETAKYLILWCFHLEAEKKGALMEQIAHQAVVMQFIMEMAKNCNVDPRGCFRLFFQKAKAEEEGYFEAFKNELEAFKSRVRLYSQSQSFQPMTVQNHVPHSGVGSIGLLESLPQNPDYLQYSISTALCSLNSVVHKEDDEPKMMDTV
inactive: [1] -0.069 | [2] 0.008 | [3] -0.007 | [4] -0.035 | [5] 0.054 | [6] 0.068 | [7] 0 | [8] -0.012 | [9] 0.203 | [10] 0.357

COX6B1 (UniProt P14854)
Sequence of UniProt P14854 (P14854 whole entry, looked up): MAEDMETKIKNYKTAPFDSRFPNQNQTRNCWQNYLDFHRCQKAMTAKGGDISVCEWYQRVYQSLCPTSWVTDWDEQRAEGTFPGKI
inactive: [1] 0.027 | [2] 0.011 | [3] 0.247 | [4] -0.045 | [5] 0.118 | [6] 0.048 | [7] 0 | [8] -0.037 | [9] -0.003 | [10] -0.019

CTBS (UniProt Q01459)
Sequence of UniProt Q01459 (Q01459 whole entry, looked up): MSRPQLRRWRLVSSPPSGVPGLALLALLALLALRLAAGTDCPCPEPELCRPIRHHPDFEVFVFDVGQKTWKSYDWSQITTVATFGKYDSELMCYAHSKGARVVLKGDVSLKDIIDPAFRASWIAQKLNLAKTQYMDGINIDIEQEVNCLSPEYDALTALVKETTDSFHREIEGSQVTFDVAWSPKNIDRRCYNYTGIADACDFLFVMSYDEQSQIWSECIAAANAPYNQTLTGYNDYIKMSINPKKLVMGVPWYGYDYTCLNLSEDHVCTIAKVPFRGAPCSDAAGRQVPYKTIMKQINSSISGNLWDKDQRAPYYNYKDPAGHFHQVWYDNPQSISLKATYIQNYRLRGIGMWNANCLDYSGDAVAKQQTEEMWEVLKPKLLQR
inactive: [1] 0.037 | [2] -0.008 | [3] -0.1 | [4] -0.023 | [5] 0.039 | [6] 0.013 | [7] -0.089 | [8] -0.002 | [9] -0.083 | [10] 0.048

CAD (UniProt P27708)
inactive: [1] -0.083 | [2] 0.042 | [3] -0.014 | [4] -0.003 | [5] 0.125 | [6] -0.011 | [7] 0.057 | [8] -0.063 | [9] 0.013 | [10] 0.046

CSNK1D (UniProt P48730)
inactive: [1] 0.033 | [2] -0.02 | [3] -0.143 | [4] 0.011 | [5] -0.05 | [6] 0.051 | [7] 0.165 | [8] 0.258 | [9] -0.035 | [10] -0.086

CCAR2 isoform 2 (UniProt Q8N163)
inactive: [1] 0.027 | [2] 0.063 | [3] 0.033 | [4] -0.014 | [5] 0.071 | [6] 0 | [7] 0.014 | [8] -0.039 | [9] 0.001 | [10] 0.007

COX5A (UniProt P20674)
inactive: [1] -0.005 | [2] -0.05 | [3] 0.104 | [4] 0.052 | [5] 0.045 | [6] 0.016 | [7] 0.183 | [8] 0.051 | [9] -0.026 | [10] -0.081

CNOT1 (UniProt A5YKK6)
inactive: [1] 0.013 | [2] 0.102 | [3] -0.003 | [4] -0.007 | [5] 0.035 | [6] 0.001 | [7] 0.014 | [8] -0.004 | [9] -0.009 | [10] -0.008

CDKN1B (UniProt P46527)
inactive: [1] -0.076 | [2] 0.027 | [3] -0.133 | [4] 0.064 | [5] -0.217 | [6] -0.049 | [7] -0.1 | [8] -0.01

CDK4 (UniProt P11802)
inactive: [1] 0.075 | [2] -0.244 | [3] -0.008 | [4] -0.086 | [5] 0.329 | [6] 0.11 | [7] -0.067 | [8] 0.032

CETN2 (UniProt P41208)
inactive: [1] 0.121 | [2] -0.015 | [3] -0.002 | [4] 0.017 | [5] -0.058 | [6] 0.03 | [7] -0.058 | [8] -0.113 | [9] 0.039 | [10] 0.049

CDK2AP2 (UniProt O75956)
Sequence of UniProt O75956 (O75956 whole entry, looked up): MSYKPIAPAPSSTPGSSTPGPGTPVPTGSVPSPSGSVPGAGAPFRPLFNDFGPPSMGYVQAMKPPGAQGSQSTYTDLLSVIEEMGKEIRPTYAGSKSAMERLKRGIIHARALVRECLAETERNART
inactive: [1] -0.142 | [2] -0.007 | [3] 0.037 | [4] 0.043 | [5] 0.063 | [6] 0.103 | [7] 0.007 | [8] 0

CD53 (UniProt P19397)
inactive: [1] 0.041 | [2] 0.028 | [3] 0.059 | [4] -0.006 | [5] 0.064 | [6] 0.01 | [7] -0.221 | [8] -0.086 | [9] -0.001 | [10] -0.007

CDC42EP1 (UniProt Q00587)
inactive: [1] 0.09 | [2] 0.063 | [3] 0.006 | [4] 0.115 | [5] 0.136 | [6] -0.011 | [7] -0.005 | [8] -0.086 | [9] -0.133 | [10] -0.001

CD63 (UniProt P08962)
Sequence of UniProt P08962 (P08962 whole entry, looked up): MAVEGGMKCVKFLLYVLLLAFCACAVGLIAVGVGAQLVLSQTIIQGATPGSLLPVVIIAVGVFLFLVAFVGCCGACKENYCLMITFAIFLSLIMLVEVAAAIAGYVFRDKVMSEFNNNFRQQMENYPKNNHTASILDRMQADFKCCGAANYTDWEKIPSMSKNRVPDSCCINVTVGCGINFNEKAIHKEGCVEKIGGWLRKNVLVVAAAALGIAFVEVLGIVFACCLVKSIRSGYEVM
inactive: [1] 0.01 | [2] 0.024 | [3] -0.045 | [4] -0.089 | [5] -0.027 | [6] 0.069 | [7] 0.009 | [8] 0.002 | [9] 0.004 | [10] 0.034

COPS8 (UniProt Q99627)
inactive: [1] 0.033 | [2] 0.032 | [3] -0.005 | [4] -0.002 | [5] 0.081 | [6] 0.008 | [7] 0.012 | [8] -0.042 | [9] -0.04 | [10] 0.015

CDC123 (UniProt O75794)
inactive: [1] -0.039 | [2] 0.038 | [3] 0.011 | [4] 0.036 | [5] -0.021 | [6] 0.032 | [7] 0.048 | [8] -0.001 | [9] -0.001 | [10] 0.023

CDKN2AIP (UniProt Q9NXV6)
inactive: [1] 0.017 | [2] -0.018 | [3] 0 | [4] 0.056 | [5] 0.018 | [6] 0.009 | [7] 0.036 | [8] 0.007 | [9] -0.006 | [10] -0.021

CDC25B isoform 4 (UniProt P30305)
Sequence of UniProt P30305 (P30305 whole entry, looked up): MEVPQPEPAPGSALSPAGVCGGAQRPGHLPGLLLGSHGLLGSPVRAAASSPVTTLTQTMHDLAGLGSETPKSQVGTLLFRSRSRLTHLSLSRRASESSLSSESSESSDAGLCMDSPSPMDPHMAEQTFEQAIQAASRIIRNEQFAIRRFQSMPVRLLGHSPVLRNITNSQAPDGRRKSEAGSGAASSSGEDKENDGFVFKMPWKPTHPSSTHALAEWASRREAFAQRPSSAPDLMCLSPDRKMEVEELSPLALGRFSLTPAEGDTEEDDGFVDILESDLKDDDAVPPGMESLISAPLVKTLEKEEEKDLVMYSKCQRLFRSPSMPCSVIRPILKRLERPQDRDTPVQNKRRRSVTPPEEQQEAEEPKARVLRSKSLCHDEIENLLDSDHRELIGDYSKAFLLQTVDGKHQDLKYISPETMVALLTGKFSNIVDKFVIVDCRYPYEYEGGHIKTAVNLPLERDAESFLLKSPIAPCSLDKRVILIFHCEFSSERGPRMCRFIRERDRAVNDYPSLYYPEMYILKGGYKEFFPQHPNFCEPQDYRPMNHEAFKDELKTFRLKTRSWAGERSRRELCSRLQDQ
inactive: [1] -0.031 | [2] 0.117 | [3] 0.036 | [4] 0.044 | [5] -0.062 | [6] 0.131 | [7] -0.007 | [8] -0.047

CBS (UniProt P35520)
Sequence of UniProt P35520 (P35520 whole entry, looked up): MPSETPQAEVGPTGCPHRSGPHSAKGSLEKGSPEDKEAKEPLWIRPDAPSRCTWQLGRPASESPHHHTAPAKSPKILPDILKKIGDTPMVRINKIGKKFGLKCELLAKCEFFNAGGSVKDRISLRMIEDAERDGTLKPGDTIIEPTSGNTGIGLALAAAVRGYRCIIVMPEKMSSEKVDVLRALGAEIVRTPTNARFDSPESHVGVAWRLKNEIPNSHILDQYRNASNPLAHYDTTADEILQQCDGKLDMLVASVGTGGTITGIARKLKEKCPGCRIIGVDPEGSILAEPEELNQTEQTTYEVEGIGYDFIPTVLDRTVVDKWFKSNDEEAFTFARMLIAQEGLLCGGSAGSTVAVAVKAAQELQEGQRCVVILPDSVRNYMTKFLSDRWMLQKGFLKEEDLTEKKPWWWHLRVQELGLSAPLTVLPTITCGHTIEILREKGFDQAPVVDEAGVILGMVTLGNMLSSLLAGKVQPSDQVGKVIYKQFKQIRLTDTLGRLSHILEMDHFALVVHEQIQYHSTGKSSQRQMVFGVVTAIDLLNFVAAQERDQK
inactive: [1] 0.014 | [2] -0.031 | [3] 0.039 | [4] -0.014 | [5] -0.026 | [6] 0.013 | [7] -0.03 | [8] 0.052 | [9] 0.025 | [10] 0.042

CHAF1A (UniProt Q13111)
inactive: [1] -0.046 | [2] -0.014 | [3] -0.121 | [4] 0.053 | [5] 0.027 | [6] 0.135 | [7] -0.047 | [8] -0.114

CERT isoform 3 (UniProt Q9Y5P4)
Sequence of UniProt Q9Y5P4 (Q9Y5P4 whole entry, looked up): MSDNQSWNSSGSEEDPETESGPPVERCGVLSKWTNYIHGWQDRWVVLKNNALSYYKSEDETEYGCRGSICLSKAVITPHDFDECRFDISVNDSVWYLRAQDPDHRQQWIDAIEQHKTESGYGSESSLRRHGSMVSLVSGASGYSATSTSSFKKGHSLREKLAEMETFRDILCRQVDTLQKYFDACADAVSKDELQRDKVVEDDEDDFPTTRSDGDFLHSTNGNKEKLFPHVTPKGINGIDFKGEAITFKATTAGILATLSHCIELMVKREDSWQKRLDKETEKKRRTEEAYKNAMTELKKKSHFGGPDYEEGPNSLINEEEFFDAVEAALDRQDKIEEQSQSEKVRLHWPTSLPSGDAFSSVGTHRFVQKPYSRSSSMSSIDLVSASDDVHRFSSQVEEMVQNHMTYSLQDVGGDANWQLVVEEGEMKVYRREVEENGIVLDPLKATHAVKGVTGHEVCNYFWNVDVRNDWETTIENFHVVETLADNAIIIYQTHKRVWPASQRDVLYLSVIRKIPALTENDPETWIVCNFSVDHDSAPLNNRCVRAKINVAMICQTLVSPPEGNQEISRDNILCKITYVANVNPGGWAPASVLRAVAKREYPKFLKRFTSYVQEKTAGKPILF
inactive: [1] 0.05 | [2] 0.083 | [3] 0.018 | [4] -0.009 | [5] 0.039 | [6] 0.005 | [7] 0.044 | [8] 0 | [9] -0.054 | [10] -0.007

CKB (UniProt P12277)
Sequence of UniProt P12277 (P12277 whole entry, looked up): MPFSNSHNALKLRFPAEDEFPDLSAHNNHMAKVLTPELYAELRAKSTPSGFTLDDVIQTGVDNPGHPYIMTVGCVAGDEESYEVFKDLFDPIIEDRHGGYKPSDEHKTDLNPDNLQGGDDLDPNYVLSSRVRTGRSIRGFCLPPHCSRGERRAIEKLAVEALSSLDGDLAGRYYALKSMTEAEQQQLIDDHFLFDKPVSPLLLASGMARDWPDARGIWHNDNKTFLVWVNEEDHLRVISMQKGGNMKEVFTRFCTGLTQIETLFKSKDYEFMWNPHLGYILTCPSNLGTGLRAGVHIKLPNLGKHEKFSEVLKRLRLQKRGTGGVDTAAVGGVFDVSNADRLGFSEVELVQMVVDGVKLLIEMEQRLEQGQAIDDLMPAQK
inactive: [1] 0.011 | [2] 0.045 | [3] 0.052 | [4] 0.035 | [5] 0.018 | [6] -0.038 | [7] 0.01 | [8] 0.065 | [9] 0.022 | [10] 0.027

CD55 isoform 7 (UniProt P08174)
Sequence of UniProt P08174 (P08174 whole entry, looked up): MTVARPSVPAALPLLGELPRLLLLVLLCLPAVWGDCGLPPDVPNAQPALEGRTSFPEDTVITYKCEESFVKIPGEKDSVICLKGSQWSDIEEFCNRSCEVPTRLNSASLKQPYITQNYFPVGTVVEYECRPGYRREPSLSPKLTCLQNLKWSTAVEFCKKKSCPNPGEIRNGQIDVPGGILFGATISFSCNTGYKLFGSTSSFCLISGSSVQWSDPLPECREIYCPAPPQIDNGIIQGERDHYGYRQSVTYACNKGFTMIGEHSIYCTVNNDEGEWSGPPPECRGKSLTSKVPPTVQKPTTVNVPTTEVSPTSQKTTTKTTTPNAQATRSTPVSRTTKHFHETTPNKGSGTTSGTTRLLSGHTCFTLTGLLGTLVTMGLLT
inactive: [1] -0.065 | [2] -0.002 | [3] -0.031 | [4] 0.036 | [5] -0.121 | [6] -0.015 | [7] 0.011 | [8] -0.062 | [9] -0.079 | [10] 0.008
